Results reported in PubChem BioAssay (NCATS).
Inconclusive results are not listed. A call without a number means that no potency is given here. Calls of active or inactive are those of the source. The call rests on the fitted dose curve; in most records, active means well fitted curve in the direction sought with a large enough effect; inconclusive means small, poorly fitted or top-dose-only effect, or another doubt; inactive means no such curve, though single readings can be large; an effect the other way counts as inactive or inconclusive.

Tests used:
[1] = molecular target: Aldehyde dehydrogenase, mitochondrial (Homo sapiens) (UniProt P05091); assay: qHTS for Inhibitors of the Aldehyde Dehydrogenase Family (ALDH2) Primary screen (AID 2061308); conditions: ALDH2 enzyme inhibition qHTS, 1536-well; series mostly up to 56 µM; further: nearly all actives have a fitted effect of over 55% in size
[2] = molecular target: Retinaldehyde dehydrogenase 3 (Homo sapiens) (UniProt P47895); assay: qHTS for Inhibitors of the Aldehyde Dehydrogenase Family (ALDH1A3) Primary screen (AID 2061315); conditions: ALDH inhibition qHTS; series mostly up to 56 µM

SMILES | Potency [1] | Potency [2]
O=C1CCCC2=C1C1(CCCC1)N=C(Nc1nc3ccccc3n1Cc1ccccc1)N2 | inactive | inactive
CCCn1c(C)nc2c(N3CCC(N(C)C)C3)nc(C)nc21 (configuration not stated) | inactive | inactive
N#Cc1c(-c2ccco2)no[n+]1[O-] | inactive | inactive
Cc1c(C(=O)O)[nH]c2c1C(=O)CCC2 | inactive | inactive
COc1cc2nc(N3CCN(C(=O)c4ccco4)C4CCCCC43)nc(N)c2cc1OC (configuration not stated) | inactive | inactive
FC(F)(F)c1ccccc1-c1nc(NCc2cccc(Cl)c2)c2ccccc2n1 | inactive | inactive
COc1cccc(C2c3c(ncn(-c4ccccc4OC)c3=N)Oc3ccc4ccccc4c32)c1 (configuration not stated) | inactive | inactive
CNc1cc2c(cc1S(=O)(=O)Nc1ccc(C)c(C)c1)CCC(=O)N2 | inactive | inactive
O=c1c2ccccc2nc2sc(Nc3cccc4ccccc34)nn12 | inactive | inactive
Cc1cc(C)n2ncc(C(=O)Nc3ccc4c(c3)CCC4)c2n1 | inactive | inactive
Cc1noc(C)c1-c1ccc2ncnc(NCc3ccccc3C(F)(F)F)c2c1 | inactive | inactive
CC(C)CCn1c(CN2CCN(C(=O)C(C)C)CC2)nc2c1c(=O)n(C)c(=O)n2C | inactive | inactive
CC(C)(C)c1ccc(Nc2nc(C#N)nc(NC3CCCC3)n2)cc1 | inactive | inactive
O=C(COc1ccccc1Br)NCCc1nc2ccccc2[nH]1 | inactive | inactive
COc1ccc(C2Nc3ccccc3C(=O)N2Cc2ccco2)cc1COc1ccccc1C (configuration not stated) | inactive | inactive
COc1cccc(NS(=O)(=O)c2ccc(NCc3cccc(OC)c3O)cc2)c1 | inactive | inactive
